Measurements reported in PubChem BioAssay (NCATS).
Records with an inconclusive call do not appear. Entries that show only a call come without a potency. Activity calls are given as the source filed them. Calls follow the shape of the dose curve; as a rule, active = well fitted inhibition curve with a large enough effect; inconclusive = small, poorly fitted or top-dose-only effect; inactive = flat fitted curve, though single readings scatter.

Test system: CP217
Experiment: qHTS profiling for inhibitors of Plasmodium falciparum proliferation (AID 504749); also: nearly all actives have a fitted effect of over 60% in size
Details: P. falciparum in erythrocytes, SYBR Green DNA, 72 h; series mostly up to 12.8 µM
Procedure, shortened: (§1)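 Infected RBCs, 0.3% parasitemia/2.5% Hct final; cpd 72 h, 37 C, 5% CO2; lysis buffer with saponin/triton/SYBR Green I, o/n RT dark; FI 485/535; norm. to artemisinin (0.29 uM) and DMSO.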
Potency is read from the fitted curve at half-maximal effect.

SMILES	Potency
CC1(C)S[C@H]2C(NC(=O)[C@@H](N)c3ccc(O)cc3)C(=O)N2[C@@H]1C(=O)O (some centres not stated)	inactive
CN(C)CCc1c[nH]c2ccc(CC3COC(=O)N3)cc12 (configuration not stated)	inactive
CC(C)Oc1ccc2c(=O)cc(-c3ccccc3)oc2c1	inactive
N[C@@H]1C(O)OC(CO)C(O)C1O (some centres not stated)	inactive
CC(=O)[C@]1(O)CCC2C3C=C(Cl)C4=CC(=O)C5CC5[C@@]4(C)C3CC[C@]21C (some centres not stated)	inactive
CO[C@]12C(COC(N)=O)C3=C(C(=O)C(C)=C(N)C3=O)N1CC1NC12 (some centres not stated)	1.78 µM (active)
COC1OC(CO)C(OC2OC(C(=O)O)C(OC3OC(COS(=O)(=O)O)C(OC4OC(C(=O)O)C(OC5OC(CO)C(OC6OC(C(=O)O)C(OC7OC(COS(=O)(=O)O)C(OC8OC(C(=O)O)=C[C@H](O)C8OS(=O)(=O)O)C(O)C7NC(C)=O)[C@@H](O)C6O)C(O)C5NC(C)=O)[C@@H](O)C4O)C(O)C3NC(C)=O)[C@@H](O)C2O)C(O)C1NC(C)=O (some centres not stated)	10 µM (active)
C[C@@]12C=CC(=O)C=C1CCC1C3CC(O)[C@@](O)(C(=O)CO)[C@]3(C)CC(O)[C@]12F (some centres not stated)	inactive
CCC1OC(=O)C(C)[C@@H](O[C@H]2C[C@@](C)(OC)C(O)C(C)O2)C(C)[C@@H](O[C@@H]2OC(C)CC(N(C)C)C2O)[C@@](C)(O)CC(C)C(=O)[C@@H](C)C(O)[C@]1(C)O (some centres not stated)	inactive
CC1C2CCC3C4CC=C5CC(N(C)C)CC[C@@]5(C)C4CC[C@@]32CN1C (some centres not stated)	inactive
CCC(C)C(=O)OC1CC(O)C=C2C=CC(C)C(CCC(O)CC(O)CC(=O)O)C21 (configuration not stated)	inactive
OCC1OC(n2cnc3c(=S)nc[nH]c32)C(O)C1O (configuration not stated)	inactive

Test system: CP237
Experiment: as above
Details: P. falciparum in erythrocytes, SYBR Green DNA, 72 h; series mostly up to 12.8 µM
Procedure, shortened: as §1

SMILES	Potency
CC1(C)S[C@H]2C(NC(=O)[C@@H](N)c3ccc(O)cc3)C(=O)N2[C@@H]1C(=O)O (some centres not stated)	inactive
CN(C)CCc1c[nH]c2ccc(CC3COC(=O)N3)cc12 (configuration not stated)	inactive
C[C@@]12CCC(=O)C=C1C=CC1C2CC[C@]2(C)C1CC[C@@]21CCC(=O)O1 (some centres not stated)	inactive
NC(CCC(=O)N[C@@H](CS)C(=O)NCC(=O)O)C(=O)O (some centres not stated)	3.55 µM (active)
CC(C)Oc1ccc2c(=O)cc(-c3ccccc3)oc2c1	inactive
CC(=O)O[C@@]1(C(C)=O)CCC2C3CC(C)C4=CC(=O)CC[C@@]4(C)C3CC[C@]21C (some centres not stated)	inactive
N[C@@H]1C(O)OC(CO)C(O)C1O (some centres not stated)	inactive
CCC(=O)O[C@@]1(C(=O)CCl)C(C)CC2C3CCC4=CC(=O)C=C[C@@]4(C)[C@]3(F)C(O)C[C@]21C (some centres not stated)	10 µM (active)
CC(=O)[C@]1(O)CCC2C3C=C(Cl)C4=CC(=O)C5CC5[C@@]4(C)C3CC[C@]21C (some centres not stated)	inactive
CO[C@]12C(COC(N)=O)C3=C(C(=O)C(C)=C(N)C3=O)N1CC1NC12 (some centres not stated)	inactive
C[C@@]12C=CC(=O)C=C1CCC1C3CC(O)[C@@](O)(C(=O)CO)[C@]3(C)CC(O)[C@]12F (some centres not stated)	inactive
CCC1OC(=O)C(C)[C@@H](O[C@H]2C[C@@](C)(OC)C(O)C(C)O2)C(C)[C@@H](O[C@@H]2OC(C)CC(N(C)C)C2O)[C@@](C)(O)CC(C)C(=O)[C@@H](C)C(O)[C@]1(C)O (some centres not stated)	inactive
CC1C2CCC3C4CC=C5CC(N(C)C)CC[C@@]5(C)C4CC[C@@]32CN1C (some centres not stated)	inactive
CCC(C)C(=O)OC1CC(O)C=C2C=CC(C)C(CCC(O)CC(O)CC(=O)O)C21 (configuration not stated)	inactive
OCC1OC(n2cnc3c(=S)nc[nH]c32)C(O)C1O (configuration not stated)	inactive

Test system: CP238
Experiment: as above
Details: P. falciparum in erythrocytes, SYBR Green DNA, 72 h; series mostly up to 12.8 µM
Procedure, shortened: as §1

SMILES	Potency
CC1(C)S[C@H]2C(NC(=O)[C@@H](N)c3ccc(O)cc3)C(=O)N2[C@@H]1C(=O)O (some centres not stated)	inactive
CN(C)CCc1c[nH]c2ccc(CC3COC(=O)N3)cc12 (configuration not stated)	inactive
C[C@@]12CCC(=O)C=C1C=CC1C2CC[C@]2(C)C1CC[C@@]21CCC(=O)O1 (some centres not stated)	inactive
CC(C)Oc1ccc2c(=O)cc(-c3ccccc3)oc2c1	inactive
CCCCCCCCCc1ccc(OCCOCCOCCOCCOCCOCCOCCOCCOCCO)cc1	inactive
CC(=O)O[C@@]1(C(C)=O)CCC2C3CC(C)C4=CC(=O)CC[C@@]4(C)C3CC[C@]21C (some centres not stated)	inactive
N[C@@H]1C(O)OC(CO)C(O)C1O (some centres not stated)	inactive
CCC(=O)O[C@@]1(C(=O)CCl)C(C)CC2C3CCC4=CC(=O)C=C[C@@]4(C)[C@]3(F)C(O)C[C@]21C (some centres not stated)	7.94 µM (active)
CC(=O)[C@]1(O)CCC2C3C=C(Cl)C4=CC(=O)C5CC5[C@@]4(C)C3CC[C@]21C (some centres not stated)	inactive
CO[C@]12C(COC(N)=O)C3=C(C(=O)C(C)=C(N)C3=O)N1CC1NC12 (some centres not stated)	0.631 µM (active)
C[C@@]12C=CC(=O)C=C1CCC1C3CC(O)[C@@](O)(C(=O)CO)[C@]3(C)CC(O)[C@]12F (some centres not stated)	inactive
CCC1OC(=O)C(C)[C@@H](O[C@H]2C[C@@](C)(OC)C(O)C(C)O2)C(C)[C@@H](O[C@@H]2OC(C)CC(N(C)C)C2O)[C@@](C)(O)CC(C)C(=O)[C@@H](C)C(O)[C@]1(C)O (some centres not stated)	inactive
CC1C2CCC3C4CC=C5CC(N(C)C)CC[C@@]5(C)C4CC[C@@]32CN1C (some centres not stated)	inactive
CCC(C)C(=O)OC1CC(O)C=C2C=CC(C)C(CCC(O)CC(O)CC(=O)O)C21 (configuration not stated)	inactive
OCC1OC(n2cnc3c(=S)nc[nH]c32)C(O)C1O (configuration not stated)	inactive
